The structures appear in SMILES notation. Compounds without any hit were thinned out: in the full panel of roughly 79,000, 15% have a hit. A number with no mark means an inactive call. Calls of active or inactive are those of the source. Cut-off read from the data, not from the text of the source: active = growth inhibition above about 70%; inactive = the rest.

The nature of assay [1]: NCI Yeast Anticancer Drug Screen. Data for the rad50 strain (AID 155).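 Note: 0% = growth of vehicle-only cultures of the same strain.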 The settings on record: S. cerevisiae rad50 strain growth inhibition, hits give high values. In a few lines:
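Genetically altered yeast (DNA repair pathway); compound treatment; growth inhibition vs vehicle ctrl.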

The nature of assay [2]: NCI Yeast Anticancer Drug Screen. Data for the mec2-1 strain (AID 157). The settings on record: S. cerevisiae mec2-1 strain, hits give high values. In a few lines: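 Mutant yeast (mec2-1) grown with compound; growth inhibition relative to vehicle control reported.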
Assay [3] can be described thus: NCI Yeast Anticancer Drug Screen. Data for the sgs1 mgt1 strain (AID 161).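 Note: 0% = growth of cultures given vehicle only.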 The settings on record: S. cerevisiae sgs1 mgt1 strain, hits give high values. In a few lines:
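Percent growth inhibition was derived by comparing compound-exposed mutant yeast with vehicle-exposed cultures. The strain carries alterations in DNA damage repair.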

Assay [4] can be described thus: NCI Yeast Anticancer Drug Screen. Data for the cln2 rad14 strain (AID 165).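 Note: 0% = growth equal to vehicle treated cultures.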 The following applies: S. cerevisiae cln2 rad14 strain, hits give high values. In a few lines: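 Readout is yeast growth inhibition versus vehicle-treated controls, using a strain with cln2 and rad14 alterations exposed to compound.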
A short description of assay [5]: NCI Yeast Anticancer Drug Screen. Data for the bub3 strain (AID 167). The settings on record: S. cerevisiae bub3 mutant strain, hits give high values. In a few lines: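 Yeast carrying a defined mutation is treated with each compound, and growth is compared with that of vehicle-exposed cells to give inhibition.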
Assay [6] can be described thus: NCI Yeast Anticancer Drug Screen. Data for the mlh1 rad18 strain (AID 175). The settings on record: S. cerevisiae mlh1 rad18 strain growth inhibition, hits give high values. In a few lines: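 Genetically defined yeast (DNA repair-deficient) exposed to compounds; growth inhibition determined relative to vehicle.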
Where [7] appears, read: at 5.0 µM (retest, dose inferred, filed as 0.5).
[8] abbreviates: at 50.0 µM (retest, dose inferred, filed as 5.0).

For the compound `C/C(=N\NC(=S)N1CCN(c2ccccn2)CC1)c1ncccn1`, the growth inhibition in assay [1] (setting [7]) is 2%; in assay [1] (setting [8]), -6%; in assay [1] (at 50.0 µM), 32.5%; in assay [2] (setting [7]) it was -20%; in assay [2] (setting [8]) it was -10%; in assay [2] (at 50.0 µM), 49.9%. Also, the growth inhibition in assay [3] (setting [7]) is -7%; in assay [3] (setting [8]) it was -13%; in assay [3] (at 50.0 µM), 45.9%; in assay [4] (setting [7]), -2%; in assay [4] (setting [8]), 7%; in assay [4] (at 50.0 µM) it was 83.2% (active). For the same compound, the growth inhibition is -10% in assay [5] (setting [7]); -9% in assay [5] (setting [8]); 93.6% (active) in assay [5] (at 50.0 µM); -3% in assay [6] (setting [7]); 10% in assay [6] (setting [8]); 86% (active) in assay [6] (at 50.0 µM).
With `N#C/C=C(\c1ccccc1)c1c[nH]c2ccccc12`, the growth inhibition in assay [1] (setting [7]) was -144%; in assay [1] (setting [8]), 97% (active); in assay [1] (at 50.0 µM), 97.5% (active); in assay [2] (setting [7]), -46%; in assay [2] (setting [8]) it was 99% (active); in assay [2] (at 50.0 µM), 98.1% (active). Besides, the growth inhibition was -62% in assay [3] (setting [7]); 98% (active) in assay [3] (setting [8]); 98.7% (active) in assay [3] (at 50.0 µM); -58% in assay [4] (setting [7]); 98% (active) in assay [4] (setting [8]); 95.8% (active) in assay [4] (at 50.0 µM). In addition, the growth inhibition in assay [5] (setting [7]) is -63%; in assay [5] (setting [8]), 97% (active); in assay [5] (at 50.0 µM), 97% (active); in assay [6] (setting [7]), -120%; in assay [6] (setting [8]) it was 98% (active); in assay [6] (at 50.0 µM) it was 98.2% (active).
As for `CC(C)(C)C(=O)/C=C/c1ccc2ccccc2n1`, the growth inhibition is -135% in assay [1] (setting [7]); -119% in assay [1] (setting [8]); 44.4% in assay [1] (at 50.0 µM); -48% in assay [2] (setting [7]); -51% in assay [2] (setting [8]); 51.1% in assay [2] (at 50.0 µM). For the same compound, the growth inhibition in assay [3] (setting [7]) was -62%; in assay [3] (setting [8]), -35%; in assay [3] (at 50.0 µM) it was 34.5%; in assay [4] (setting [7]), -66%; in assay [4] (setting [8]), -75%; in assay [4] (at 50.0 µM), 8.6%. For the same compound, the growth inhibition in assay [5] (setting [7]) is -67%; in assay [5] (setting [8]), -73%; in assay [5] (at 50.0 µM), 34.1%; in assay [6] (setting [7]) it was -126%; in assay [6] (setting [8]) it was -120%; in assay [6] (at 50.0 µM), 77.8% (active).
`CCOC(=O)C(NC(=O)C(CO)n1c(-c2ccccc2)c(-c2ccccc2)oc1=O)C(=O)OCC` (configuration not stated): the growth inhibition is 7% in assay [1] (setting [7]); 42% in assay [1] (setting [8]); 43.6% in assay [1] (at 50.0 µM); 2% in assay [2] (setting [7]); 19% in assay [2] (setting [8]); 26.4% in assay [2] (at 50.0 µM). Also, the growth inhibition is -2% in assay [3] (setting [7]); 35% in assay [3] (setting [8]); 41.5% in assay [3] (at 50.0 µM); -1% in assay [4] (setting [7]); 51% in assay [4] (setting [8]); -1.9% in assay [4] (at 50.0 µM). The growth inhibition in assay [5] (setting [7]) is 1%; in assay [5] (setting [8]), 51%; in assay [5] (at 50.0 µM), 22.2%; in assay [6] (setting [7]), 1%; in assay [6] (setting [8]) it was 20%; in assay [6] (at 50.0 µM), 53.1%.
Turning to `Cn1c(C(C)(C)OC(=O)Oc2ccccc2)cnc1[N+](=O)[O-]`, the growth inhibition is 0% in assay [1] (setting [7]); 51% in assay [1] (setting [8]); 37.1% in assay [1] (at 50.0 µM); -1% in assay [2] (setting [7]); 24% in assay [2] (setting [8]); 16.8% in assay [2] (at 50.0 µM). The growth inhibition in assay [3] (setting [7]) was 3%; in assay [3] (setting [8]), 68%; in assay [3] (at 50.0 µM), 65.5%; in assay [4] (setting [7]), 4%; in assay [4] (setting [8]), 31%; in assay [4] (at 50.0 µM), 30.4%. For the same compound, the growth inhibition in assay [5] (setting [7]) is 0%; in assay [5] (setting [8]) it was 4%; in assay [5] (at 50.0 µM), 1.35%; in assay [6] (setting [7]) it was 9%; in assay [6] (setting [8]), 54%; in assay [6] (at 50.0 µM), 38.8%.
Regarding `CC(C)OC(=O)c1ccc(NCc2cc(O)ccc2O)cc1Cl`, the growth inhibition in assay [1] (setting [7]) is 61%; in assay [1] (setting [8]), 99% (active); in assay [1] (at 50.0 µM), 89.8% (active); in assay [2] (setting [7]), 41%; in assay [2] (setting [8]), 99% (active); in assay [2] (at 50.0 µM), 90.3% (active). The growth inhibition is 55% in assay [3] (setting [7]); 99% (active) in assay [3] (setting [8]); 91.6% (active) in assay [3] (at 50.0 µM); 63% in assay [4] (setting [7]); 100% (active) in assay [4] (setting [8]); 89.5% (active) in assay [4] (at 50.0 µM). The growth inhibition in assay [5] (setting [7]) is 53%; in assay [5] (setting [8]), 100% (active); in assay [5] (at 50.0 µM) it was 88.9% (active); in assay [6] (setting [7]), 49%; in assay [6] (setting [8]) it was 98% (active); in assay [6] (at 50.0 µM), 88% (active).
Turning to `O=C(Nc1ccc(S(=O)(=O)NC2CCCCC2)cc1)OCc1ccccc1`, the growth inhibition in assay [1] (setting [7]) was 91% (active); in assay [1] (setting [8]) it was 17%; in assay [1] (at 50.0 µM) it was 57%; in assay [2] (setting [7]), 99% (active); in assay [2] (setting [8]), 26%; in assay [2] (at 50.0 µM), 9.85%. The growth inhibition in assay [3] (setting [7]) was 100% (active); in assay [3] (setting [8]) it was 12%; in assay [3] (at 50.0 µM), 73% (active); in assay [4] (setting [7]), 28%; in assay [4] (setting [8]) it was -10%; in assay [4] (at 50.0 µM) it was 30.7%. The growth inhibition is 99% (active) in assay [5] (setting [7]); 43% in assay [5] (setting [8]); 28.4% in assay [5] (at 50.0 µM); 91% (active) in assay [6] (setting [7]); 30% in assay [6] (setting [8]); 54.6% in assay [6] (at 50.0 µM).
Consider `OC1(C2CCCCC2)c2ccccc2Cc2ccccc21`, for which the growth inhibition in assay [1] (setting [7]) is 6%; in assay [1] (setting [8]), 80% (active); in assay [1] (at 50.0 µM) it was 97.2% (active); in assay [2] (setting [7]), 13%; in assay [2] (setting [8]) it was 76% (active); in assay [2] (at 50.0 µM), 98% (active). The growth inhibition is 12% in assay [3] (setting [7]); 93% (active) in assay [3] (setting [8]); 96.4% (active) in assay [3] (at 50.0 µM); -1% in assay [4] (setting [7]); 86% (active) in assay [4] (setting [8]); 95.4% (active) in assay [4] (at 50.0 µM). The growth inhibition in assay [5] (setting [7]) was 9%; in assay [5] (setting [8]), 90% (active); in assay [5] (at 50.0 µM), 96.8% (active); in assay [6] (setting [7]), 7%; in assay [6] (setting [8]), 90% (active); in assay [6] (at 50.0 µM), 97% (active).
For `O=C(N=c1sc2ccccc2s1)N=c1sc2ccccc2s1`, the growth inhibition is 1% in assay [1] (setting [7]); 10% in assay [1] (setting [8]); 45.9% in assay [1] (at 50.0 µM); 35% in assay [2] (setting [7]); -14% in assay [2] (setting [8]); -2.6% in assay [2] (at 50.0 µM). For the same compound, the growth inhibition in assay [3] (setting [7]) was 14%; in assay [3] (setting [8]), -20%; in assay [3] (at 50.0 µM), 47.6%; in assay [4] (setting [7]), -32%; in assay [4] (setting [8]), 6%; in assay [4] (at 50.0 µM), 84% (active). The growth inhibition in assay [5] (setting [7]) is -11%; in assay [5] (setting [8]), 7%; in assay [5] (at 50.0 µM) it was 29.6%; in assay [6] (setting [7]) it was -20%; in assay [6] (setting [8]), 10%; in assay [6] (at 50.0 µM), 50%.

The record behind these values is PubChem BioAssay (NCI).
